Data on five compounds can be found in PubChem BioAssay.

The structures appear in SMILES notation. Calls of active or inactive are those of the source. Unless noted, the rule behind the calls is not given here.

Assay [1] deals with Wnt5a (protein binding on small-molecule microarray). Briefly: Wnt5a binders on small-molecule microarray, primary screen, biophysical, 635/667 nm fluorescence (AID 1142).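 Note: fluorescence read at 667 nm with signal to noise per printed feature.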 The conditions noted are these: 635 nm fluorescence, higher = more signal.
Assay [2] is described as follows: cell viability in Huh7 cells, primary screen, cytotoxicity control for HCV replication inhibitor project, CellTiter-Glo luminescence, basal, 48 h (AID 1143).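 Note: Huh7 hepatoma cells carrying a hepatitis C replication reporter with no stimulus; test concentration not given here.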 To be noted: Huh7 HCV replicon, higher = more signal, called active from +8 up or from −8 down. (In ATP-based viability assays light output follows the ATP content of the culture.)
Assay [3] can be described thus: P. aeruginosa biofilm formation inhibitors, primary screen, PAO1 strain, BacTiter-Glo luminescence, LB-PBS (AID 1144). The conditions noted are these: 12 h, higher = more signal.
Assay [4] can be described thus: CREB reporter modulators without forskolin, primary screen, cell-based, PC12, CRE-LacZ reporter, unstimulated (AID 1145). The conditions noted are these: no forskolin, luminescence, 4.5 h, higher = more signal, called active from +8 up or from −8 down.
Assay [5] can be described thus: CREB reporter modulators under forskolin, primary screen, cell-based, PC12, CRE-LacZ reporter, forskolin-stimulated (AID 1146).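 Note: PC12 cells with 6xCRE LacZ reporter stimulated by forskolin 10 µM; beta-galactosidase reporter signal reflecting CREB driven transcription.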 The conditions noted are these: luminescence, 4.5 h, higher = more signal, called active from +8 up or from −8 down.
Assay [6] has as its target Streptavidin (Streptomyces avidinii) (UniProt P22629). Briefly: streptavidin binders on small-molecule microarray, primary screen, artefact control for SMM compound annotation, biophysical, 635/667 nm fluorescence (AID 1147).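 Note: signal reflects streptavidin binding to arrayed compounds as a control protein.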 To be noted: streptavidin binding, higher = more signal.
Assay [7] can be described thus: small-molecule binders of probe aInhba, primary screen, biochemical, small-molecule microarray, 635/667 nm fluorescence (AID 1148).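 Note: score merges 667nm spot fluorescence with signal-to-noise for antibody binding to printed compounds.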 The conditions noted are these: higher = more signal.
The target of assay [8] is Torsin-1A (Homo sapiens) (UniProt O14656). Briefly: torsin A binders from cell lysate, primary screen, small-molecule microarray, wild-type, 635/667 nm (AID 1149). To be noted: COS7 hTOR1A-WT lysate, 635 nm fluorescence, higher = more signal.
Assay [9] shares this target. Briefly: small-molecule binders of mutant TOR1A in lysate, primary screen, cell lysate, small-molecule microarray, COS7 lysate, 635/667 nm fluorescence (AID 1150).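 Note: score pools 667 nm emission and signal to noise measuring lysate protein binding.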 To be noted: COS7 hTOR1A mutant lysate, 635 nm fluorescence, higher = more signal.
The test system of assay [10] is Sonic hedgehog protein (Shh). Briefly: small-molecule binders of Shh protein, primary screen, biochemical, small-molecule microarray, 635/667 nm fluorescence (AID 1151).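 Note: Shh protein binding to compounds spotted on small-molecule microarray slides; score combines spot fluorescence intensity with signal-to-noise across triplicate slides.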 To be noted: small-molecule microarray binding, 635 nm fluorescence; higher = more signal.
A short description of assay [11]: E. coli DRC41 culture turbidity changes, primary screen, E. coli filamentation inducer project, strain DRC41, OD650, 48 h (AID 1152).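 Note: E. coli MC1000 strain DRC41 lacking acrAB efflux pump and sulA.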 To be noted: E. coli DRC41 (acrAB sulA), higher = more signal, called active from +8 up or from −8 down.
The nature of assay [12]: small-molecule binders of probe aLefty1, primary screen, biochemical, small-molecule microarray, 635/667 nm fluorescence (AID 1153).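 Note: score merges spot fluorescence with signal-to-noise ratio from the scanned slide images.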 To be noted: higher = more signal.
Assay [13] in a line: PSAC antagonists in infected red cells, primary screen, cell-based, P. falciparum Indochina, OD700, 1 h (AID 1154). To be noted: P. falciparum Indochina infected RBC osmotic lysis, higher = more signal, called active from +8 up or from −8 down.
Assay [14] is described as follows: PSAC antagonists in infected red cells, primary screen, cell-based, P. falciparum Indochina, OD700, 2 h (AID 1155).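 Note: lysis reports solute entry through the parasite surface anion channel PSAC; channel blockers reduce lysis of infected cells.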 The conditions noted are these: P. falciparum Indochina infected erythrocytes, osmotic lysis OD700; higher = more signal, called active from +8 up or from −8 down.
A short description of assay [15]: osmotic lysis modulators in infected erythrocytes, primary screen, PSAC antagonist project, cell-based, P. falciparum Indochina, OD700, 3 h (AID 1156). To be noted: higher = more signal, called active from +8 up or from −8 down.
A short description of assay [16]: PSAC antagonists in infected red cells, primary screen, cell-based, P. falciparum Indochina, OD700, 18 h (AID 1157). The conditions noted are these: P. falciparum Indochina infected erythrocytes, osmotic lysis OD700, 18 h; higher = more signal, called active from +8 up or from −8 down.
Assay [17] is described as follows: modulators of S6 phosphorylation in cells, primary screen, cell-based, A549, cytoblot, luminescence, serum-stimulated (AID 1158).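 Note: serum-stimulated A549 lung adenocarcinoma cells; signal is phosphorylated S6 detected by cytoblot immunostaining with HRP secondary.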 The conditions noted are these: A549 phospho-S6 cytoblot, 5 h, higher = more signal.
Assay [18] concerns the target NADPH oxidase 2 (Homo sapiens) (UniProt P04839). Briefly: NOX2-dependent H2O2 signal modulators, primary screen, NOX inhibitor project, cell-based, HEK293-NOX2, PMA-stimulated, Amplex Red fluorescence (AID 1159). Note: test concentration not given here. The conditions noted are these: 45 min, higher = more signal, called active from +8 up or from −8 down.
Assay [19] has as its target NADPH oxidase 4 (Homo sapiens) (UniProt Q9NPH5). Briefly: NOX4-dependent H2O2 signal modulators, primary screen, NOX inhibitor project, cell-based, HEK293-NOX4, tetracycline-induced, Amplex Red fluorescence (AID 1160). To be noted: 45 min, higher = more signal, called active from +8 up or from −8 down.
Assay [20] concerns the target NADPH oxidase 5 (Homo sapiens) (UniProt Q96PH1). Briefly: NOX5-dependent H2O2 signal modulators, primary screen, NOX inhibitor project, cell-based, HEK293-NOX5, Amplex Red fluorescence (AID 1161). To be noted: HEK293-NOX5, ionomycin, 45 min, higher = more signal.

NADPH oxidase 2 (Homo sapiens), sequence (P04839 whole entry, looked up): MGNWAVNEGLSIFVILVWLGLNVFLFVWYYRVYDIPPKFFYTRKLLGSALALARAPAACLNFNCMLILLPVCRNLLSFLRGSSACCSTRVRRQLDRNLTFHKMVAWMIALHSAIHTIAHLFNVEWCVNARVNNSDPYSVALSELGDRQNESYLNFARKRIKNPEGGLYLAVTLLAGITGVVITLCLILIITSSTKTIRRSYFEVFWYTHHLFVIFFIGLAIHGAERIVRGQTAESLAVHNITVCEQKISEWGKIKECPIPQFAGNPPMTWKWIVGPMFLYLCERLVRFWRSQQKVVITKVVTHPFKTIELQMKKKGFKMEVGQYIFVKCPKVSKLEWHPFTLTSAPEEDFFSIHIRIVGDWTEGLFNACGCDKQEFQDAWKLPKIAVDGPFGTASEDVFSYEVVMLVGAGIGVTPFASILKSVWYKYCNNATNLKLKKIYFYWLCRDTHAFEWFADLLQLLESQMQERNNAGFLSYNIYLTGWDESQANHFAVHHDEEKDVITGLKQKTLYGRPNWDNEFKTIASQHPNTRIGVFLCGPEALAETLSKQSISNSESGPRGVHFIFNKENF
Streptavidin (Streptomyces avidinii), sequence (P22629 whole entry, looked up): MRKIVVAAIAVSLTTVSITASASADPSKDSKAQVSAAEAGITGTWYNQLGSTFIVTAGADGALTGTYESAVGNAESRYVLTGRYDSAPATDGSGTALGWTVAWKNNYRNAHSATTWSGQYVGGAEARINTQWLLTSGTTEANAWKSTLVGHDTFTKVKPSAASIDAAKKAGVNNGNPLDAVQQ
Torsin-1A (Homo sapiens), sequence (O14656 whole entry, looked up): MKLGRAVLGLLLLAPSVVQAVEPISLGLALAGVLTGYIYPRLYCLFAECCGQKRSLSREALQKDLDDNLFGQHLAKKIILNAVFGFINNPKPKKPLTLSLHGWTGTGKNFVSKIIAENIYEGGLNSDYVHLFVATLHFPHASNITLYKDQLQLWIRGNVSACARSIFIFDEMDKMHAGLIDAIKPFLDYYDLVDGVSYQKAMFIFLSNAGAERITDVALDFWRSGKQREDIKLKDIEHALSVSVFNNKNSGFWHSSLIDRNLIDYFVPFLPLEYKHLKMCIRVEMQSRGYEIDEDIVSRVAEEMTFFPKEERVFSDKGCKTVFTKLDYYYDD
NADPH oxidase 5 (Homo sapiens), sequence (Q96PH1 whole entry, looked up): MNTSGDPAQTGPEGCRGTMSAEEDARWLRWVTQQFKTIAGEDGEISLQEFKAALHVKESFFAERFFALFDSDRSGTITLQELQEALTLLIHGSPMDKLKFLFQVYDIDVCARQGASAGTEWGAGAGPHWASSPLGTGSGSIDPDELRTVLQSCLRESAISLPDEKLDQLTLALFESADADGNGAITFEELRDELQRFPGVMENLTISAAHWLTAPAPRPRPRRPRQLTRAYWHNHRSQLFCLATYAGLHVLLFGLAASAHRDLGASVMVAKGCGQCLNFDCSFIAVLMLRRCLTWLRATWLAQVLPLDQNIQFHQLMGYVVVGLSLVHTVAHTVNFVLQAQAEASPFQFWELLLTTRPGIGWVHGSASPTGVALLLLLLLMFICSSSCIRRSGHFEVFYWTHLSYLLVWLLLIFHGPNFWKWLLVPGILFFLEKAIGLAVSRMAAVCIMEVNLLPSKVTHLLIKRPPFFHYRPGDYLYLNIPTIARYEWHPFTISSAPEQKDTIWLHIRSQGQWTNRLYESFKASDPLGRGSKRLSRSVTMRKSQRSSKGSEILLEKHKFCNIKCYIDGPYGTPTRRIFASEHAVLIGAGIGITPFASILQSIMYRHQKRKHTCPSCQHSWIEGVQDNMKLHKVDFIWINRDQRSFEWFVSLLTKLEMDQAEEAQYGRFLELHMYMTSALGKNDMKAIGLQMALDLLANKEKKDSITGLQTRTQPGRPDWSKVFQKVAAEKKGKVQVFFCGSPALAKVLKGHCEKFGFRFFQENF
NADPH oxidase 4 (Homo sapiens), sequence (Q9NPH5 whole entry, looked up): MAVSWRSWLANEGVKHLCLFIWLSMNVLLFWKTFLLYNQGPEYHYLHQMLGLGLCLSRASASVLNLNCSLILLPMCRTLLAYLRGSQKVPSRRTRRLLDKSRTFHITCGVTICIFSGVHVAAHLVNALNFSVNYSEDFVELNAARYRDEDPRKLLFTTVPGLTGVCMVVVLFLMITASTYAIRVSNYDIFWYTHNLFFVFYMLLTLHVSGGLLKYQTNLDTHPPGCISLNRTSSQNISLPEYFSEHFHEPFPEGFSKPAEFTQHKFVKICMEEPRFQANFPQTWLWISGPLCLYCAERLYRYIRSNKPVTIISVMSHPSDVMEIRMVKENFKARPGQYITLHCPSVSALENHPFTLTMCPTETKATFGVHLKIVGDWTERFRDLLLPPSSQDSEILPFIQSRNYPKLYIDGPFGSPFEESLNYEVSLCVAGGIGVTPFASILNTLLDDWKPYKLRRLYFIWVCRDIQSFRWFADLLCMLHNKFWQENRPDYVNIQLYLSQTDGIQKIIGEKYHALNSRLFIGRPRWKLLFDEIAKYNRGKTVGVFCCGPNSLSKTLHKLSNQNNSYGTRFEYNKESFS

Take `COc1ccc([Si](C)(C)[C@@H]2[C@@H](CC(=O)N(CCO)Cc3ccccc3)O[C@]3(C(=O)N(Cc4ccc(I)cc4)c4ccccc43)[C@H]2C)cc1`: the composite z-score in assay [1] came to 0.29; in [6], 0.349; in assay [7], 1.22; in assay [8], 0.402; in assay [9], 0.603; in assay [10], 2.01. In assay [12], this compound yielded a composite z-score of 1.03. For the same compound, the z-score was -4.48 (inactive) in [2]; -0.129 (inactive) in [3]; -0.505 (inactive) in assay [4]; -0.905 (inactive) in [5]; 0.452 (inactive) in [11]; 5.81 (inactive) in [13]. Moreover, the z-score in [14] was 1.02 (inactive); in assay [15], 0.408 (inactive); in [16] it was 0.794 (inactive); in assay [17], 0.421; in assay [18], 0.454 (inactive); in [19] it was 1.6 (inactive). The z-score in [20] is 1.55.

As for `COc1ccc([Si](C)(C)[C@H]2[C@H](CCO)O[C@@]3(C(=O)N(Cc4cccc(N(C=O)c5ccccc5)c4)c4ccccc43)[C@@H]2C)cc1`, the composite z-score in [1] was 0.313; in assay [6], 1.21; in assay [7], -0.018; in assay [8], 0.939; in assay [9], 1.01; in assay [10] it was 1.78. Moreover, the composite z-score in assay [12] was -0.339. Further, the z-score was -6.26 (inactive) in assay [2]; -0.914 (inactive) in [3]; -0.417 (inactive) in assay [4]; -1.56 (inactive) in [5]; 2.15 (inactive) in assay [11]; 2.24 (inactive) in assay [13]. Besides, the z-score is 2.47 (inactive) in [14]; 1.1 (inactive) in [15]; 1.82 (inactive) in assay [16]; 1.91 in assay [17]; -1.31 (inactive) in [18]; 0.451 (inactive) in assay [19]. Further, in assay [20], the z-score is 0.00518.

Turning to `COc1cc(C(O)C2C=CC3C(=O)N(c4ccccc4)C(=O)C3N2Nc2ccccc2)cc(OC)c1OC` (stereo not given), the composite z-score in [1] was 0.575; in [6], 1.39; in assay [7], 0.38; in [8], -0.327; in assay [9] it was -0.0996; in assay [10] it was -0.277. Further, in assay [12], the composite z-score came to 0.501. Moreover, the z-score in assay [2] is -0.685 (inactive); in assay [3], -0.983 (inactive); in [4], -0.322 (inactive); in assay [5], 0.226 (inactive); in [11], -0.915 (inactive); in [13] it was 26.2 (active). The z-score in assay [14] is 12.1 (active); in assay [15], 1.18 (inactive); in assay [16], 1.73 (inactive); in assay [17], -0.817; in [18], -1.61 (inactive); in [19], -3.49 (inactive). This compound came in with a z-score in assay [20] of -3.2.

For the compound `CCCCCC1=C2CNC(CC(C)C)(C(=O)OC)C=C2C(C)C1=O` (stereo not given), the composite z-score was -0.025 in assay [1]; 0.428 in assay [6]; 0.0668 in assay [7]; -0.276 in [8]; -0.207 in assay [9]; -0.242 in assay [10]. In [12], this compound registered a composite z-score of 0.172. For the same compound, the z-score in [2] is -0.575 (inactive); in [3] it was 0.661 (inactive); in assay [4], 0.0041 (inactive); in assay [5], 0.728 (inactive); in assay [11], -1.07 (inactive); in assay [13], 1.5 (inactive). In addition, the z-score is -0.602 (inactive) in [14]; 0.836 (inactive) in assay [15]; 0.347 (inactive) in assay [16]; -0.245 in assay [17]; -0.0792 (inactive) in [18]; -0.636 (inactive) in assay [19]. The same compound showed a z-score in [20] of -2.61.

Take `O=C1[C@@H]2[C@@H](CC(COc3ccccc3)=C([C@H](O)CCc3ccccc3)[C@@H]2CO)C(=O)N1Cc1ccccc1`: the composite z-score was -0.0252 in assay [1]; 0.541 in assay [6]; -0.274 in [7]; -0.19 in [8]; 0.167 in assay [9]; 0.801 in assay [10]. In addition, the composite z-score in assay [12] is -0.0867. The z-score is -2.37 (inactive) in assay [2]; -0.423 (inactive) in assay [3]; 4.74 (inactive) in [4]; 0.831 (inactive) in assay [5]; 0.17 (inactive) in assay [11]; 27.8 (active) in assay [13]. Also, the z-score in [14] is 21.8 (active); in [15], -0.602 (inactive); in [16], 2.05 (inactive); in [17], 0.05; in assay [18], -2.32 (inactive); in assay [19], -0.526 (inactive). Further, the z-score in [20] was -1.59.
